# Assay outcomes (PubChem)
# Most compounds without a hit are left out; they make up all but 5.9% or so of the library.
# Rtt109 Vps75 – C. albicans Rtt109 histone acetyltransferase inhibition; Q5AAJ8; 330,000 tested, 0.16% active; purified Rtt109/Vps75, ThioGlo CoA-SH fluorescence, 4 h; inhibition, % at 34.9 µM; AID 540336;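 active means inhibition of at least 50% in every replicate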
# PRMT1 FP inh – blocks human protein arginine methyltransferase 1. Q99873. recombinant PRMT1, activity-based probe fluorescence polarization. inhibition, % at 2.79 µM. 370,000 tested, 1.3% active;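 active means inhibition above about 21% made by adding two undisclosed values, limit read from the data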
# Target sequence (Q99873 whole entry, looked up): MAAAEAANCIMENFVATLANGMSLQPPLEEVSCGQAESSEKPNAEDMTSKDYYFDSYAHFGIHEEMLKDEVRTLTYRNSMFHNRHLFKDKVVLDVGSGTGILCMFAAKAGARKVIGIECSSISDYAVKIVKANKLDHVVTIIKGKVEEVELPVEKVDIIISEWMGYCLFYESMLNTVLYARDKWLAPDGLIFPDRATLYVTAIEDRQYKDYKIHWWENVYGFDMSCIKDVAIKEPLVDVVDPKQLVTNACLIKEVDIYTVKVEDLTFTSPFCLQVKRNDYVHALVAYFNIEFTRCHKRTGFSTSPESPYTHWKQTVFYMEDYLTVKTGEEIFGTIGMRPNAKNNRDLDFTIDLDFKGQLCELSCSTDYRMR
# ABHD5 PLIN5 PPI – ABHD5-PLIN5 protein interaction inhibition; AID 602281; 360,000 tested, 0.78% active; Q00G26+Q8WTS1; inhibition, % at 4 µM; Split G. princeps luciferase complementation, luminescence, 4 h;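 active means inhibition above the mean inhibition across every tested compound plus 3 SD, cut at about 22% in these data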;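 further: 0% = DMSO only wells and the 100% control is not disclosed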
# ALR inh – inhibitors of human sulfhydryl oxidase ALR. P55789. purified ALR, DTT oxidation, H2O2 HRP-luminol luminescence. inhibition, % (test concentration not listed). 290,000 tested, 3.8% active. AID 485317;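 active means mean replicate inhibition above about 79%, with every replicate also reaching it, limit read from the data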
# LANA-H2A inh – blocks KSHV LANA binding to histone H2A/H2B; cell-free LANA-H2A/H2B peptide, fluorescence polarization; AID 2629; 320,000 tested, 0.6% active; inhibition, % (concentration not given with the values); in the data active means inhibition mostly above about 10%, no sharp cut-off; inactive means mostly below about 6.7%
# rCAG RNA binder – r(CAG) repeat RNA binding; AID 651821; 370,000 tested, 1.3% active; inhibition, % at 3 µM; TO-PRO-1 dye displacement fluorescence;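 active means inhibition above the plate cutoff, the mean of all test compounds on that plate plus 3 SD, cut at about 35% in these data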;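 further: 0% = DMSO alone and 100% = 100 µM mitoxantrone as full dye displacement; higher means more dye released from RNA so lower well fluorescence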
# Active calls of the source: *; nt = no result shown.
SMILES,Rtt109 Vps75,PRMT1 FP inh,ABHD5 PLIN5 PPI,ALR inh,LANA-H2A inh,rCAG RNA binder
O=C(NC(=S)Nc1ccccc1[N+](=O)[O-])c1ccco1,4,-2,-11,95*,-20,2
CCOC(=O)C1=C(C)c2ccccc2N(C(=O)OC)C1(C)C(=O)OCC (stereo not given),3,24*,30*,nt,nt,-1
Cc1cccn2c(=O)c3cc(C(=O)NCc4ccco4)c(=N)n(CCc4ccccc4)c3nc12,-30,5,16,nt,nt,21
CN=c1scc(-c2ccccc2F)n1/N=C(\C)c1cccnc1,3,3,-5,94*,-4,-4
O=C(c1ccoc1)N1CCCC(Nc2ccc(F)c(F)c2)C1 (stereo not given),-1,-5,0,59,-2,1
COC(=O)C(C(=O)OC)c1ccccc1CNS(=O)(=O)c1ccc(C)cc1,nt,1,-10,nt,nt,0
CCOc1cc(N2CCOCC2)c(OCC)cc1NC(=O)COC(=O)c1ccc(Cl)nc1,18,-1,6,-15,-4,0
O=C(NC1CCN(C(=O)N2c3ccccc3Sc3ccccc32)CC1)c1ccccc1Cl,nt,-2,5,2,3,-3
CCN(CC)C(=O)CC[C@@H]1CC[C@]2(CCCN(Cc3ccc(Cl)cc3)C2)O1,nt,2,nt,nt,nt,-4
CCCN1CC(=O)N2[C@H](C[C@@]3(n4ccc5ccccc54)c4ccccc4N(S(=O)(=O)c4ccccc4)[C@@H]23)C1=O,nt,-4,nt,nt,nt,6
CC(C)c1cc(C(=O)N2CCCC(Nc3ccc(F)cc3)C2)n[nH]1 (stereo not given),12,1,-3,99*,7,-5
CSc1ccc(C(=O)NCC(c2ccco2)N(C)C)cc1[N+](=O)[O-] (stereo not given),8,1,-1,12,-5,0
C[C@@H]1CN([C@@H](C)CO)C(=O)CCCn2nncc2CO[C@@H]1CN(C)S(=O)(=O)c1ccc2ccccc2c1,nt,1,0,nt,nt,2
COc1cc(/C=N/NC(=O)c2cccc(N3CCCC3=O)c2)ccc1O,3,-1,3,100*,2,3
Oc1ccc(N2CCN(C(c3cccnc3)c3nnnn3Cc3ccccc3)CC2)cc1 (stereo not given),1,13,2,99*,-5,0
Oc1ccc(-c2nc3ccccc3s2)cc1,8,-1,1,90*,-2,2
Cn1nnnc1Sc1ncnc2scc(-c3cnc(N)nc3)c12,nt,-2,nt,nt,nt,nt
Cc1ccc(-c2nc(CSCC(=O)N3CCN(c4ccccn4)CC3)c(C)o2)cc1,14,-4,0,99*,0,1
O=C(NCc1ccncc1)[C@@H]1CCCN1C(=O)[C@@H]1CCCN1C(=O)c1ccccc1Cl,nt,-4,2,nt,nt,2
Cc1cc(-c2n[nH]c(=S)n2CC(C)C)cs1,3,-4,0,44,-8,1
Cc1nn(C(C)C(=O)N/N=C/c2ccc(N(C)C)cc2)c(C)c1[N+](=O)[O-] (stereo not given),-2,-2,7,99*,8,-3
CCOC(=O)c1c([N+](=O)[O-])c(C)[nH]c(=O)c1C#N,-3,-2,-1,-3,-5,3
COc1ccc(Oc2c(Cl)cnn(CC(=O)C(c3ccccc3)c3ccccc3)c2=O)cc1,nt,0,nt,nt,nt,8
COc1ccc(OC)c(NC(=O)CCN2CCN(c3ccccc3)CC2)c1,3,-2,1,92*,-5,-3
O=C(NNC(=O)C1[C@H]2CCCC[C@@H]12)c1ccc(=O)oc1 (stereo not given in full),21,-4,-1,96*,0,10
SMILES,Rtt109 Vps75,PRMT1 FP inh,ABHD5 PLIN5 PPI,ALR inh,LANA-H2A inh,rCAG RNA binder
Cc1ccc(O)c(O)c1,nt,nt,nt,-25,-3,nt
O=C(C1CC1)N1CCN=C1SCc1cccc(F)c1,2,3,-2,99*,1,2
COc1ccc(OC)c(C2C(C#N)=C(N)Oc3cc(N)ccc32)c1 (stereo not given),40,9,-5,99*,-2,13
Cc1cccc(NC(=O)CSCC(=O)N(C)CC(=O)Nc2cccc(F)c2)c1,-11,-1,14,68,-1,0
C=CCn1c(SCC(=O)c2ccc(O)c(O)c2)nnc1-c1cccc(Cl)c1,8,8,0,98*,-1,21
CCOC(=O)[C@@]12CN(C(=O)OC(C)(C)C)CC=C1N(Cc1ccc(OC)cc1)C(=O)[C@H]2CC(=O)N1CCOCC1,nt,-1,nt,nt,nt,3
O=C(c1ccc(CS(=O)Cc2ccccc2Cl)o1)N1CCN(C2CCCCC2)CC1 (stereo not given),1,-1,2,98*,9,-4
